# Assay results published in the supplement of paper PMC6555819.
# Columns and labels:
# Experiment in all cases: PBM binding z-score (relative to random genomic background probes); higher = stronger binding; sequences stand for … in GC…GCGATTGACAGCGTAGAATGAAGG
# [1] = test system: FXR:RXRa (NR concentration 270 nM, RXRa partner concentration 90 nM)
# Outline: (§1)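 Binding z-scores take random background probes as their reference. They come from custom Agilent 4×180K protein-binding microarrays incubated 1 h with ligand-free nuclear receptor dimers, with antibodies against each partner (one per run) detecting binding. Scanned fluorescence was regression-normalized.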
# [2] = test system: LXRa:RXRa (NR concentration 270 nM, RXRa partner concentration 90 nM)
# Outline: as §1
# [3] = test system: LXRa homodimer (NR concentration 270 nM)
# Outline: as §1
# [4] = test system: LXRb:RXRa (NR concentration 270 nM, RXRa partner concentration 90 nM)
# Outline: as §1
# [5] = test system: LXRb homodimer (NR concentration 270 nM)
# Outline: as §1
# [6] = test system: PPARa:RXRa (NR concentration 270 nM, RXRa partner concentration 90 nM)
# Outline: as §1
# [7] = test system: PPARg:RXRa (NR concentration 180 nM, RXRa partner concentration 90 nM)
# Outline: as §1
# [8] = test system: PPARg:RXRa 270nM:90nM, anti-RXR (NR concentration 270 nM, RXRa partner concentration 90 nM)
# Outline: as §1
# [9] = test system: PPARg:RXRa 30nM:10nM, anti-RXR (NR concentration 30 nM, RXRa partner concentration 10 nM)
# Outline: as §1
# [10] = test system: PPARg:RXRa 90nM:30nM, anti-RXR (NR concentration 90 nM, RXRa partner concentration 30 nM)
# Outline: as §1
# [11] = test system: PPARg:RXRa DBDmut IVT, anti-RXR (DBD mutation: RXRa K156A/R161A, NR concentration 270 nM, RXRa partner concentration 90 nM)
# Outline: as §1
# [12] = test system: PPARg:RXRa IVT, anti-PPARg (NR concentration 270 nM, RXRa partner concentration 90 nM)
# Outline: as §1
# [13] = test system: PPARg DBDmut:RXRa IVT, anti-PPARg (DBD mutation: PPARg1 K132A/R137A, NR concentration 270 nM, RXRa partner concentration 90 nM)
# Outline: as §1
# [14] = test system: PPARg DBDmut IVT, anti-PPARg (DBD mutation: PPARg1 K132A/R137A, NR concentration 270 nM)
# Outline: as §1
# [15] = test system: PPARg homodimer (NR concentration 180 nM)
# Outline: as §1
# [16] = test system: PXR:RXRa (NR concentration 270 nM, RXRa partner concentration 90 nM)
# Outline: as §1
# [17] = test system: PXR homodimer (NR concentration 270 nM)
# Outline: as §1
# [18] = test system: RARa:RXR (NR concentration 270 nM, RXRa partner concentration 90 nM)
# Outline: as §1
# [19] = test system: RARa homodimer (NR concentration 270 nM)
# Outline: as §1
# [20] = test system: RARb:RXRa (NR concentration 270 nM, RXRa partner concentration 90 nM)
# Outline: as §1
Sequence,PBM binding z-score [1],PBM binding z-score [2],PBM binding z-score [3],PBM binding z-score [4],PBM binding z-score [5],PBM binding z-score [6],PBM binding z-score [7],PBM binding z-score [8],PBM binding z-score [9],PBM binding z-score [10],PBM binding z-score [11],PBM binding z-score [12],PBM binding z-score [13],PBM binding z-score [14],PBM binding z-score [15],PBM binding z-score [16],PBM binding z-score [17],PBM binding z-score [18],PBM binding z-score [19],PBM binding z-score [20]
AGAACGAGGGCAATGAGTTGATATCACGGGTGGC,0.383,0.334,-0.363,-0.00546,-0.245,1.52,1.86,1.07,0.219,0.833,3.27,2.39,0.947,-0.37,0.0848,1.68,4.4,0.557,-0.0418,1.95
CCTAGTTGGTCAGGAGATCACACACCGGATATGA,0.118,0.263,0.478,0.0659,0.414,0.215,1.01,0.651,0.236,0.432,0.463,0.766,0.576,0.266,1.26,0.215,0.728,0.415,1.34,0.518
CGAACGAGGGCATGAGGTGATAGCAAATGCCGAT,0.82,0.474,-0.458,0.317,-0.998,2.05,2.27,2.23,0.483,1.49,3.25,3.37,0.644,-0.341,0.574,0.422,-0.352,1.16,0.0615,2.26
TCTTGTAGATCAAAGGGTAAGAAAGCCGAAGCCT,0.566,0.4,-0.283,0.288,-0.418,2.51,4.4,5.99,5.35,6.1,1.69,1.86,-0.0494,-0.151,-0.138,0.0425,-0.478,0.483,-0.0812,0.507
TTACCAAGGTGAAGGTCGTTGAGCCCTCTGTAGA,1.3,1.24,-0.339,0.883,-1.13,2.65,2.83,4.43,2.31,3.92,1.99,3.36,-0.0104,-0.329,0.702,1.16,-0.0928,1.57,-0.872,2.07
GCTAGTTGGTCAGTAAAAGGTCACACGCCGGTCG,3.48,4.98,4.69,4.1,0.629,4.52,3.32,4.66,2.53,4.53,1.06,3.13,-0.186,0.255,3.94,5.06,0.982,6.11,1.93,4.53
TTACCAAGGTGAGCTGAGGTCGTTGACCCAACTC,2.54,2.48,-0.484,1.43,-0.784,2.06,0.441,0.96,-0.036,0.348,0.928,2.03,0.277,-0.41,0.266,5.01,0.193,2.57,-0.539,1.91
AGAATGAGGTTATCAAGATCAGGGAATTGCGGTC,1.64,1.37,0.0557,1.14,-0.163,2.8,1.6,2.08,0.462,1.29,3.5,2.6,0.708,-0.123,0.956,1.27,0.0679,1.67,0.465,1.71
GCATATAGGTAATACAAGGTGACAGTCCGATTGT,0.924,1.5,0.00702,0.333,-0.21,1.16,1.5,1.19,0.699,0.902,4.45,3.54,1.4,0.834,0.847,0.242,0.189,1.36,0.735,0.42
GCAGACAGGTGAAACGCAGGTAACACAGGGTGGC,-0.0327,-0.0189,-0.439,-0.317,-1.1,0.885,0.859,0.128,-0.52,-0.381,0.623,0.202,0.00158,-0.396,-0.0973,0.067,-0.211,0.594,-0.376,0.622
CGAACCAGGTCATCCAGGACAGTGAATACATTGA,5.37,3.75,1,3.05,0.375,4.67,4.89,4.6,1.51,3.59,5.15,5.48,1.46,0.673,2.01,2.98,3.52,3.1,1.01,3.95
ATCTCTAGGTAAAGATAGTTCAGTAAATGCAAAT,0.492,4.09,0.589,1.27,0.936,0.78,0.749,0.691,0.403,0.563,1.89,1.77,1.18,0.812,0.801,1.14,0.936,0.952,1.67,0.706
CTCGAAAGGTCGGTTGAGGTGCGTATACGGATAA,2.39,1.39,-0.235,1.24,-0.239,2.3,0.2,0.942,0.258,0.457,-0.22,0.354,-0.47,-0.617,0.786,1.84,0.0676,1.44,-0.0377,2.92
